Test system: Vero E6 infected with SARS-CoV-2
Experiment: inhibition of SARS-CoV-2 cytopathic effect; higher = more antiviral protection, active = above 15
Settings: 48 h

Measured: inhibition of SARS-CoV-2 cytopathic effect

O=S1(=O)c2cccc3cccc(c23)N1CCCN1CCN(c2ccc(F)cc2)CC1 [fananserin]
inactive: 1 nM -2.57% | 8.33 nM -1.46% | 100 nM -1.21% | 833.33 nM -2.34% | 10000 nM -0.89%

Cc1cc(-n2c(=O)[nH]c(=O)n(C)c2=O)ccc1Oc1ccc(SC(F)(F)F)cc1 [toltrazuril]
inactive: 1 nM 1.91% | 8.33 nM -0.85% | 100 nM 1.02% | 833.33 nM -10.3% | 10000 nM -0.06%

NC(=O)Nc1sc(-c2ccc(F)cc2)cc1C(N)=O
inactive: 1 nM 1.14% | 8.33 nM -0.06% | 100 nM -0.35% | 833.33 nM -3.05% | 10000 nM -0.22%

CC(C)(COP(=O)(O)OP(=O)(O)OC[C@H]1O[C@@H](n2cnc3c(N)ncnc32)[C@H](O)[C@@H]1OP(=O)(O)O)[C@@H](O)C(=O)NCCC(=O)NCCS [coenzyme-A]
inactive: 1 nM -2.14% | 8.33 nM 0.97% | 100 nM 2.41% | 833.33 nM 1.91% | 10000 nM 2.93%

CCOP(=S)(OCC)Oc1cc(C)nc(C(C)C)n1 [dimpylate]
inactive: 1 nM 1.47% | 8.33 nM -0.54% | 100 nM 2.07% | 833.33 nM 1.11% | 10000 nM -3.47%

CCC[C@H](N[C@@H](C)C(=O)N1[C@H](C(=O)O)C[C@@H]2CCCC[C@@H]21)C(=O)O [perindoprilat]
inactive: 1 nM 4.13% | 8.33 nM -0.1% | 100 nM 3.43% | 833.33 nM 0.42% | 10000 nM -3.18%

COC(=O)C1=CO[C@@H](O)[C@@H]2C(CO)=CC[C@H]12 [genipin]
inactive: 1 nM -1.26% | 8.33 nM 1% | 100 nM 0.94% | 833.33 nM -0.49% | 10000 nM -0.89%

c1ccc2c(c1)CCC[C@H]2Nc1nc2ccccc2[nH]1
inactive: 1 nM 2.74% | 8.33 nM 2.66% | 100 nM 1.8% | 833.33 nM -1.92% | 10000 nM -0.48%

C[C@]12CCC(=O)C=C1CC[C@@H]1[C@@H]2CC[C@@]2(C)[C@H]1CC[C@]2(C)O [17-alpha-Methyltestosterone]
inactive: 1 nM 0.59% | 8.33 nM 1.3% | 100 nM -0.05% | 833.33 nM 1.19% | 10000 nM 1.92%

Clc1cccc(Cl)c1CSc1nnc(-c2cnccn2)s1 [yoda-1]
inactive: 1 nM 1.9% | 8.33 nM 3.59% | 100 nM -0.57% | 833.33 nM 2.67% | 10000 nM 9.5%

O=[N+]([O-])c1cn2c(n1)OC[C@@H](OCc1ccc(-c3ccc(OC(F)(F)F)cc3)nc1)C2
inactive: 1 nM 1.33% | 8.33 nM -0.87% | 100 nM -0.57% | 833.33 nM 4.38% | 10000 nM 0.34%

COc1ccccc1OCC(O)CNC(C)C (stereo not given) [moprolol]
inactive: 1 nM -0.33% | 8.33 nM -2.22% | 100 nM -0.82% | 833.33 nM -3.01% | 10000 nM -2.72%

N=C(N)SCCc1c[nH]cn1 [imetit]
inactive: 1 nM -0.58% | 8.33 nM -0.44% | 100 nM -2.84% | 833.33 nM -2.2% | 10000 nM -1.05%

COCCN1CCC(C(=O)NO)(S(=O)(=O)c2ccc(Oc3ccc(OC(F)(F)F)cc3)cc2)CC1
inactive: 1 nM 3.42% | 8.33 nM 2.45% | 100 nM 2.99% | 833.33 nM 3.32% | 10000 nM 1.34%

Cc1cc(SCc2sc(-c3ccc(C(F)(F)F)cc3)nc2C)ccc1OCC(=O)O
inactive: 1 nM -0.18% | 8.33 nM 1.2% | 100 nM 0.1% | 833.33 nM 1.79% | 10000 nM -2.99%

COc1cc(C[C@H]2C(=O)OC[C@@H]2Cc2ccc(OC)c(OC)c2)ccc1O [arctigenin]
inactive: 1 nM -2.79% | 8.33 nM 0.36% | 100 nM -2.78% | 833.33 nM 0.01% | 10000 nM 2.1%

CCN1CCN(c2ccc(Nc3cc(N(C)C(=O)Nc4c(Cl)c(OC)cc(OC)c4Cl)ncn3)cc2)CC1
active: 10000 nM 23.9%
inactive: 1 nM -2.08% | 8.33 nM -5.16% | 100 nM 0.14% | 833.33 nM -2.75%

C=CCc1cccc(/C=N/NC(=O)CN2CCN(Cc3ccccc3)CC2)c1O
inactive: 1 nM 0.07% | 8.33 nM 0.95% | 100 nM 4.72% | 833.33 nM 0.65% | 10000 nM -2.23%

Cc1cn2c(N)c(Cl)cc(C(=O)NCC3CCN(CC(C)C)CC3)c2n1
inactive: 1 nM 2.35% | 8.33 nM 1.24% | 100 nM 2.96% | 833.33 nM 3.33% | 10000 nM 0.75%

C/C(=C\C(N)C(=O)O)CP(=O)(O)O (stereo not given)
inactive: 1 nM -2.33% | 8.33 nM -2.58% | 100 nM 0.17% | 833.33 nM 5.33% | 10000 nM -3.57%

C/C(=C\c1csc(C)n1)[C@@H]1C[C@@H]2O[C@]2(C)CCC[C@H](C)[C@H](O)[C@@H](C)C(=O)C(C)(C)[C@@H](O)CC(=O)O1 [epothilone-B]
inactive: 1 nM -1.66% | 8.33 nM -5.81% | 100 nM -4.92% | 833.33 nM -0.91% | 10000 nM -0.53%

O=C1OC(CN2CCOCC2)CN1/N=C/c1ccc([N+](=O)[O-])o1 (stereo not given) [furaltadone]
inactive: 1 nM -10.1% | 8.33 nM -5.96% | 100 nM -8.17% | 833.33 nM -6.67% | 10000 nM -6.1%

CC(C)(C)c1nc(-c2cccc(NS(=O)(=O)c3c(F)cccc3F)c2F)c(-c2ccnc(N)n2)s1 [dabrafenib]
inactive: 1 nM -0.66% | 8.33 nM -0.54% | 100 nM 0.25% | 833.33 nM -1.77% | 10000 nM 13.1%

CCN(CC)CCOC(=O)c1ccc(N)cc1 [procaine]
inactive: 1 nM -1.32% | 8.33 nM -0.89% | 100 nM -0.82% | 833.33 nM -1.72% | 10000 nM -0.17%

O=C(O)c1c(Cl)c(Cl)c(Cl)c(Cl)c1-c1c2cc(I)c(=O)c(I)c-2oc2c(I)c(O)c(I)cc12 [rose-bengal]
inactive: 1 nM -2.56% | 8.33 nM -2.17% | 100 nM 1.8% | 833.33 nM -2.12% | 10000 nM -13.9%

COc1cccc(OC)c1-c1ccc(C[C@H](NC(=O)c2c(Cl)cccc2Cl)C(=O)O)cc1
inactive: 1 nM 0.68% | 8.33 nM 2% | 100 nM 0.48% | 833.33 nM 1.89% | 10000 nM 1.23%

C[C@@H]1CC[C@H]2C(C)(C)[C@H]3C[C@@]12CC[C@@]3(C)O [cedrol]
inactive: 1 nM -1.18% | 8.33 nM -3.1% | 100 nM -1.28% | 833.33 nM -1.1% | 10000 nM -1.09%

Cc1ccc(NC(=O)CCCCCC(=O)Nc2ccccc2N)cc1
inactive: 1 nM 2.4% | 8.33 nM 1.59% | 100 nM 0.54% | 833.33 nM 1.31% | 10000 nM 3.57%

CC(=O)N1CC[N+](C)(C)CC1 [4-acetyl-1,1-dimethylpiperazinium]
inactive: 1 nM 0.03% | 8.33 nM -1.23% | 100 nM 0.82% | 833.33 nM 1.13% | 10000 nM 0.5%

O=C1[C@@H]2[C@H]3CC[C@H](C3)[C@@H]2C(=O)N1C[C@@H]1CCCC[C@H]1CN1CCN(c2nsc3ccccc23)CC1 [lurasidone]
inactive: 1 nM -0.28% | 8.33 nM 0.05% | 100 nM 1.73% | 833.33 nM 3.11% | 10000 nM -6.2%

CCc1nn(CCO)c(CC)c1Oc1cc(C#N)cc(C#N)c1 [lersivirine]
inactive: 1 nM 2.25% | 8.33 nM 2.52% | 100 nM 2.57% | 833.33 nM 0.87% | 10000 nM 2.19%

O=C(O)C1=CCCN(CCOC(c2ccc(C(F)(F)F)cc2)c2ccc(C(F)(F)F)cc2)C1
inactive: 1 nM 0.02% | 8.33 nM 0.95% | 100 nM -2.81% | 833.33 nM 1.77% | 10000 nM 0.32%

C1=N/C2=N/c3ccc(OCCN4CCCC4)c(c3)COC/C=C/COCc3cccc(c3)C(=C1)N2 [pacritinib]
inactive: 1 nM -0.44% | 8.33 nM 0.71% | 100 nM 0.95% | 833.33 nM 0.27% | 10000 nM -15%

C=C1/C(=C\C=C2/CCC[C@]3(C)[C@@H]([C@H](C)/C=C/[C@@H](O)C4CC4)CC[C@@H]23)C[C@@H](O)C[C@@H]1O [calcipotriol]
inactive: 1 nM -0.16% | 8.33 nM 1.94% | 100 nM -0.66% | 833.33 nM 0.91% | 10000 nM 3.83%

CCc1cnc(N2CCC(c3nc(COc4ccc(-n5cnnn5)cc4)cs3)CC2)nc1
inactive: 1 nM 1.55% | 8.33 nM -3.29% | 100 nM -4.15% | 833.33 nM -3.29% | 10000 nM 0.22%

CC(/C=C1\SC(=S)N(CC(=O)O)C1=O)=C\c1ccccc1 [epalrestat]
inactive: 1 nM -1.25% | 8.33 nM -1.52% | 100 nM -1.17% | 833.33 nM 1.15% | 10000 nM -0.07%

CN1CCCC(n2nc(Cc3ccc(Cl)cc3)c3ccccc3c2=O)CC1 (stereo not given) [azelastine]
inactive: 1 nM -1.24% | 8.33 nM -0.03% | 100 nM -3.43% | 833.33 nM -2.95% | 10000 nM -3.03%

CCOC(=O)[C@]12CC1/C(=N\O)c1ccccc1O2 (stereo not given in full)
inactive: 1 nM 1.49% | 8.33 nM -0.95% | 100 nM -1.19% | 833.33 nM -3.34% | 10000 nM -1.39%

CS(=O)(=O)c1ccc([C@@H](O)[C@@H](CF)NC(=O)C(Cl)Cl)cc1 [florfenicol]
inactive: 1 nM -5.27% | 8.33 nM -3.73% | 100 nM -3.16% | 833.33 nM 0.63% | 10000 nM -0.52%

From the supplement of paper PMC13380429
